Data as given in PubChem BioAssay AID1159580 (chemical genetic matrix, 2015).
Screen size: about 5,500 compounds; about 2,000 (36%) were called active. Inconclusive results (about 18%) are left out. Rule as the data show it: active = normalized growth mostly below about 0.91 (no sharp cut-off); inconclusive = no clear call, values can overlap the other calls; inactive = mostly above about 0.92. This is one part of the list.

Experiment: chemical genetic growth profiling, strain panel (AID 1159580);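 also: tested at 20 µM; growth read once vehicle control cultures reached saturation at 30 °C; 1 = growth at the plate median or of vehicle wells; lower values mean less growth of the strain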
Settings: S. cerevisiae deletion strains, growth OD

Measured: normalized growth

O=C(O)c1cc(=O)c(O)c2c(O)c(O)c(O)cc2c1
inactive: locus YDL005C, strain med2, active compounds read low 0.953 | locus YGL227W, strain vid30, active compounds read low 0.944 | locus YKR091W, strain srl3, active compounds read low 0.934 | locus YMR125W, strain sto1, active compounds read low 0.89
active: locus YAL021C, strain ccr4, active compounds read low 0.0892 | locus YAL026C, strain drs2, active compounds read low 0.216 | locus YAL030W, strain snc1, active compounds read low 0.757 | locus YBL061C, strain skt5, active compounds read low 0.639 | locus YBR009C, strain hhf1, active compounds read low 0.694 | locus YBR023C, strain chs3, active compounds read low 0.549 | locus YBR171W, strain sec66, active compounds read low 0.812 | locus YBR231C, strain swc5, active compounds read low 0.483 | locus YBR279W, strain paf1, active compounds read low 0.754 | locus YCL011C, strain gbp2, active compounds read low 0.72 | locus YCL016C, strain dcc1, active compounds read low 0.809 | locus YCL061C, strain MRC1, active compounds read low 0.651 | locus YCL069W, strain vba3, active compounds read low 0.69 | locus YCR088W, strain abp1, active compounds read low 0.707 | locus YDL040C, strain nat1, active compounds read low 0.906 | locus YDR001C, strain nth1, active compounds read low 0.846 | locus YDR069C, strain doa4, active compounds read low 0.161 | locus YDR137W, strain rgp1, active compounds read low 0.142 | locus YDR159W, strain sac3, active compounds read low 0.134 | locus YDR195W, strain ref2 0.481 | locus YDR297W, strain sur2, active compounds read low 0.729 | locus YDR334W, strain swr1, active compounds read low 0.353 | locus YDR335W, strain msn5, active compounds read low 0.128 | locus YDR392W, strain spt3, active compounds read low 0.708 | locus YEL003W, strain gim4, active compounds read low 0.511 | locus YEL037C, strain rad23, active compounds read low 0.552 | locus YEL061C, strain CIN8 (second series), active compounds read low 0.756 | locus YER015W, strain faa2, active compounds read low 0.488 | locus YER016W, strain bim1, active compounds read low 0.84 | locus YER111C, strain swi4, active compounds read low 0.14 | locus YER155C, strain BEM2 (second series), active compounds read low 0.432 | locus YFR010W, strain ubp6, active compounds read low 0.374 | locus YGL167C, strain pmr1, active compounds read low 0.558 | locus YGL173C, strain kem1, active compounds read low 0.352 | locus YGL240W, strain doc1, active compounds read low 0.869 | locus YGL253W, strain hxk2, active compounds read low 0.545 | locus YHR013C, strain ard1, active compounds read low 0.546 | locus YHR027C, strain rpn1, active compounds read low 0.422 | locus YHR030C, strain SLT2, active compounds read low 0.581 | locus YHR079C, strain IRE1, active compounds read low 0.546 | locus YHR142W, strain chs7, active compounds read low 0.363 | locus YJL092W, strain hpr5, active compounds read low 0.728 | locus YJL095W, strain BCK1 (second series), active compounds read low 0.604 | locus YJL095W, strain BCK1, active compounds read low 0.575 | locus YJL115W, strain asf1, active compounds read low 0.771 | locus YJL129C, strain trk1, active compounds read low 0.235 | locus YJL154C, strain vps35, active compounds read low 0.768 | locus YJL164C, strain tpk1, active compounds read low 0.666 | locus YJL166W, strain qcr8, active compounds read low 0.743 | locus YJL187C, strain SWE1, active compounds read low 0.737 | locus YJR066W, strain TOR1, active compounds read low 0.312 | locus YKL160W, strain elf1, active compounds read low 0.777 | locus YKR026C, strain gcn3, active compounds read low 0.854 | locus YLL001W, strain dnm1, active compounds read low 0.548 | locus YLL026W, active compounds read low 0.804 | locus YLL041C, strain sdh2, active compounds read low 0.897 | locus YLR027C, strain aat2, active compounds read low 0.718 | locus YLR113W, strain HOG1, active compounds read low 0.525 | locus YLR221C, strain rsa3, active compounds read low 0.685 | locus YLR258W, strain gsy2, active compounds read low 0.787 | locus YLR262C, strain YPT6 (second series), active compounds read low 0.483 | locus YLR320W, strain mms22, active compounds read low 0.56 | locus YLR342W, strain FKS1, active compounds read low 0.538 | locus YLR357W, strain rsc2, active compounds read low 0.593 | locus YLR370C, strain arc18, active compounds read low 0.347 | locus YLR384C, strain iki3, active compounds read low 0.642 | locus YML120C, strain ndi1, active compounds read low 0.193 | locus YMR058W, strain fet3, active compounds read low 0.275 | locus YMR129W, active compounds read low 0.815 | locus YMR205C, strain PFK2, active compounds read low 0.547 | locus YMR231W, strain pep5, active compounds read low 0.169 | locus YNL071W, strain lat1, active compounds read low 0.873 | locus YNL183C, strain NPR1, active compounds read low 0.243 | locus YNL209W, strain ssb2, active compounds read low 0.273 | locus YNL248C, strain rpa49, active compounds read low 0.725 | locus YNL322C, strain KRE1 (second series), active compounds read low 0.208 | locus YNR049C, strain mso1, active compounds read low 0.79 | locus YOR001W, strain rrp6, active compounds read low 0.544 | locus YOR070C, strain gyp1, active compounds read low 0.849 | locus YOR080W, strain dia2, active compounds read low 0.387 | locus YOR083W, strain WHI5, active compounds read low 0.645 | locus YOR106W, strain vam3, active compounds read low 0.295 | locus YOR231W, strain MKK1, active compounds read low 0.615 | locus YOR265W, strain rbl2, active compounds read low 0.771 | locus YOR270C, strain vph1, active compounds read low 0.198 | locus YOR290C, strain snf2, active compounds read low 0.0962 | locus YPL051W, strain arl3, active compounds read low 0.465 | locus YPL078C, strain atp4, active compounds read low 0.124 | locus YPL106C, strain sse1, active compounds read low 0.723 | locus YPL240C, strain hsp82, active compounds read low 0.872 | locus YPL256C, strain CLN2, active compounds read low 0.567
